{
  "source": "the OligoGym collection",
  "data": [
    {"target": "SCN4A", "test": "pooled miR-30 sensor sort-seq; sequence = guide strand", "conditions": "shRNA", "values": [
      {"sequence": "TACTCCACATTCTTGGACCAGG", "sensor-assay potency score (higher = more potent)": -1.18},
      {"sequence": "TTGATGAGCATGTTCAGCGTTG", "sensor-assay potency score (higher = more potent)": -0.377},
      {"sequence": "TGCTCGACAATCTTGAAGCAGG", "sensor-assay potency score (higher = more potent)": -1.33},
      {"sequence": "TGCAGTAGTAGAACTTGCCGGC", "sensor-assay potency score (higher = more potent)": 0.0253},
      {"sequence": "TTGAGCACGATGCAGATGGTGA", "sensor-assay potency score (higher = more potent)": -0.925},
      {"sequence": "TTGTACAGGATGTCCACCTTGA", "sensor-assay potency score (higher = more potent)": 0.539},
      {"sequence": "TAGTCCTGTGTCATGAGGCGGA", "sensor-assay potency score (higher = more potent)": -0.484},
      {"sequence": "TTCAGAACCATCTCTGCTGTGA", "sensor-assay potency score (higher = more potent)": 0.403},
      {"sequence": "TTGACCTTGACATTGAGCCAGC", "sensor-assay potency score (higher = more potent)": -0.555}
    ]},
    {"target": "SDHAF1", "test": "pooled miR-30 sensor sort-seq; sequence = guide strand", "conditions": "shRNA", "values": [
      {"sequence": "ATGCTGCCGGAACTCTGCCCGC", "sensor-assay potency score (higher = more potent)": -1.77},
      {"sequence": "ACTGTCGCCGTCGTCAGGCTGG", "sensor-assay potency score (higher = more potent)": -1.04},
      {"sequence": "TACTCGATGCGCAGCACGTCGG", "sensor-assay potency score (higher = more potent)": -1.32},
      {"sequence": "TGCGCAGCACGTCGGACCGCGG", "sensor-assay potency score (higher = more potent)": -1.5},
      {"sequence": "TTGGACTGTCGCCGTCGTCAGG", "sensor-assay potency score (higher = more potent)": -1.17},
      {"sequence": "TACAGGCTCAGAACCTGCCTCT", "sensor-assay potency score (higher = more potent)": -0.402},
      {"sequence": "TCCTTGGACTGTCGCCGTCGTC", "sensor-assay potency score (higher = more potent)": -1.69},
      {"sequence": "TGTCGCCGTCGTCAGGCTGGGA", "sensor-assay potency score (higher = more potent)": -1.53},
      {"sequence": "ATGCGCAGCACGTCGGACCGCG", "sensor-assay potency score (higher = more potent)": -1.11},
      {"sequence": "TGGACTGTCGCCGTCGTCAGGC", "sensor-assay potency score (higher = more potent)": -0.932},
      {"sequence": "TCGATGCGCAGCACGTCGGACC", "sensor-assay potency score (higher = more potent)": -1.24},
      {"sequence": "TCGTGGGGGTTCCTTGGACTGT", "sensor-assay potency score (higher = more potent)": -2.02}
    ]},
    {"target": "SDR9C7", "test": "pooled miR-30 sensor sort-seq; sequence = guide strand", "conditions": "shRNA", "values": [
      {"sequence": "TAACTTGTCAGTATAGATGCGG", "sensor-assay potency score (higher = more potent)": -0.0735},
      {"sequence": "TTGTTCGCCCACTTTGTCCCTC", "sensor-assay potency score (higher = more potent)": -0.717},
      {"sequence": "TTATGTTTTTTAACTTGTCAGT", "sensor-assay potency score (higher = more potent)": -0.963},
      {"sequence": "TAGAGCTCACGCCTTATGCTGT", "sensor-assay potency score (higher = more potent)": -0.719},
      {"sequence": "ATGCTGTTGATGACATCTCTGA", "sensor-assay potency score (higher = more potent)": -0.812},
      {"sequence": "AACTTGTCAGTATAGATGCGGA", "sensor-assay potency score (higher = more potent)": -0.682},
      {"sequence": "TTCGCTCTTGGTGACATCCAGT", "sensor-assay potency score (higher = more potent)": -0.405},
      {"sequence": "TTAGGATGAAATCTGTCACAGG", "sensor-assay potency score (higher = more potent)": -0.552},
      {"sequence": "TTGATGACATCTCTGACTCTGG", "sensor-assay potency score (higher = more potent)": 0.0736},
      {"sequence": "TTGCAGTTCTTGAACCAGCGAT", "sensor-assay potency score (higher = more potent)": -0.518},
      {"sequence": "TTGCCGAGAATGGCTGTCCGAT", "sensor-assay potency score (higher = more potent)": -0.982},
      {"sequence": "TTGATGCTTTCGCTCTTGGTGA", "sensor-assay potency score (higher = more potent)": -1.21}
    ]},
    {"target": "SEC11C", "test": "pooled miR-30 sensor sort-seq; sequence = guide strand", "conditions": "shRNA", "values": [
      {"sequence": "TTGGAATGTCTCGTCCTTCAAC", "sensor-assay potency score (higher = more potent)": -1.07},
      {"sequence": "TGAACTATTGGAATGTCTCGTC", "sensor-assay potency score (higher = more potent)": 0.149},
      {"sequence": "ATCTTTTTCATGAACTTTGATT", "sensor-assay potency score (higher = more potent)": -1.19},
      {"sequence": "TTTGATTACTCTGTGAACTATT", "sensor-assay potency score (higher = more potent)": -0.483},
      {"sequence": "TCATGAACTTTGATTACTCTGT", "sensor-assay potency score (higher = more potent)": 0.434},
      {"sequence": "TTCAACTTTAAAAACAACTATT", "sensor-assay potency score (higher = more potent)": -1.15},
      {"sequence": "ATTATTATCTCCTTTAGTCAGA", "sensor-assay potency score (higher = more potent)": -0.731}
    ]}
  ]
}
